Bioassay records deposited in PubChem by National Center for Advancing Translational Sciences (NCATS).
EPAC1 agonist = agonists of human EPAC1; 360,000 tested, 0.073% active; Potency, µM (doses to about 154 µM), usual class: activators; EPAC1 agonist qHTS, biochemical assay; response scale: 100% = response to 6.5 mM cAMP; further: nearly all actives have a fitted effect of over 60% in size
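Fluorescent GDP-exchange assay: 100 nM EPAC1 with 250 nM Rap1B preloaded with BODIPY-GDP and 50 uM GDP; compounds tested as concentration series, 5 min at room temperature, then read every 5 min for 30 min (ex 480/em 540 nm); normalized to 6.5 mM cAMP.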
EPAC2 antag = EPAC2 (human) antagonism; Q8WZA2; EPAC2 GEF exchange of Rap1B-BODIPY-GDP, fluorescence; Potency, µM (series often up to 114 µM), usual class: inhibitors; 360,000 tested, 0.18% active; AID 720708; further: nearly all actives have a fitted effect of over 45% in size
Target sequence (Q8WZA2 whole entry, looked up): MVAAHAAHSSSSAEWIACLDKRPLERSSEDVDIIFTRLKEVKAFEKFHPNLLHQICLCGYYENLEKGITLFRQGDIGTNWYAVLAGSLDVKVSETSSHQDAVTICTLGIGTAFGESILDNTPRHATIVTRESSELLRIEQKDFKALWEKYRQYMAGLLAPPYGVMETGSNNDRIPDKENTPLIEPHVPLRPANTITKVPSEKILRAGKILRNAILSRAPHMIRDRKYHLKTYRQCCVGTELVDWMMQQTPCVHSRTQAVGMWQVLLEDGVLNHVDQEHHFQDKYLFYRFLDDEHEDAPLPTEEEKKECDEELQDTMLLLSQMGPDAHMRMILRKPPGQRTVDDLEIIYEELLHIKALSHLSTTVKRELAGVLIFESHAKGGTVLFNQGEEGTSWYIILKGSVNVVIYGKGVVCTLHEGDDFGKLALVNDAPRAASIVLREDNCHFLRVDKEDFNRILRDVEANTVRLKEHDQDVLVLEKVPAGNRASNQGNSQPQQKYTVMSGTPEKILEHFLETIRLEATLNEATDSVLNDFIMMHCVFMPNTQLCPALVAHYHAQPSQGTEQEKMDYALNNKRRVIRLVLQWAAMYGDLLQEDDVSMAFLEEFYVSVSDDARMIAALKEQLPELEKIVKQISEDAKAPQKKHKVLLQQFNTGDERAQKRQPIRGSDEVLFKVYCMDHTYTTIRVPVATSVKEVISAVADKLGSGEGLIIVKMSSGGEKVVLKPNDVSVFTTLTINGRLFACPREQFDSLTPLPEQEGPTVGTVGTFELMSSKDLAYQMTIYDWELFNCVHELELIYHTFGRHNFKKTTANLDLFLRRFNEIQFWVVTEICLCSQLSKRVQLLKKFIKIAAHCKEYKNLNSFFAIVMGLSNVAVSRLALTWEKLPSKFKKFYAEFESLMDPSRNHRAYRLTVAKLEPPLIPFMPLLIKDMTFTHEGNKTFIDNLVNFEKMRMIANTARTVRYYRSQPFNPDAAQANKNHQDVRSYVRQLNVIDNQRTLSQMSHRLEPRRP
USP1-UAF1 inh = USP1/UAF1 (human) deubiquitinase inhibition. recombinant USP1/UAF1, Ub-Rhodamine cleavage fluorescence. Potency, µM (top dose mostly 57.1 µM), usual class: inhibitors. 390,000 tested, 0.23% active. AID 743255; further: nearly all actives have a fitted effect of over 60% in size
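High-throughput fluorogenic screen: 1nM USP1/UAF1 complex, Ub-Rho substrate 150nM final, 50mM HEPES pH 7.8 with 0.5mM EDTA, 0.1 mg/ml BSA, 1mM TCEP and 0.01% Tween-20.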
Coupling enz = coupling enzyme interference in Giardia aldolase counter-screen | coupling enzyme system counterscreen, AmpLite Red fluorescence | activity change, negative = inhibition, % at 58.2 µM, hits read low | 290,000 tested, 0.67% active | AID 2472; in the data active means activity change below about -30%
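Counterscreen of the coupled detection system alone, without aldolase: glyceraldehyde-3-phosphate coupling enzymes plus AmpLite Red readout. Compounds at 57.5 uM final, 10 min RT preincubation, 20 min RT reaction, fluorescence 525/598 nm.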
EPAC1 antag = EPAC1 (human) antagonism. O95398. EPAC1 GEF assay, Rap1b-BODIPY-GDP exchange fluorescence. Potency, µM (doses to about 115 µM), hits mostly inhibitors. 360,000 tested, 0.14% active; further: nearly all actives have a fitted effect of over 50% in size
EPAC2 agonist = activates human EPAC2 exchange factor | Q8WZA2 | EPAC2 activation, biochemical qHTS; response scale: 100% = 6.5 mM cAMP response | Potency, µM (series often up to 154 µM), most hits filed as activators | 360,000 tested, 0.079% active | AID 720711; further: nearly all actives have a fitted effect of over 50% in size
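Compounds were added across a concentration range to EPAC2 (100 nM), RAP1B-BODIPY-GDP (250 nM) and GDP (50 uM). After 5 min at room temperature, fluorescence was recorded at 5-min intervals for 30 min.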
Each line names hits and unclear results; the compound was inactive in the other large screens; ! = not active in a repeat. An excerpt weighted towards active compounds, which were near 0.87% of everything screened. Unless noted, the call rests on the fitted dose curve; in most records, active means well fitted curve in the direction sought with a large enough effect; inconclusive means small, poorly fitted or top-dose-only effect, or another doubt; inactive means no such curve, though single readings can be large; an effect the other way counts as inactive or inconclusive.

CCOc1cccc(C2C(C(=O)c3ccc(C)o3)=C(O)C(=O)N2CCCn2ccnc2)c1 (stereo not given)	none (no result: Coupling enz)
O=C(COC(=O)C1CCN(S(=O)(=O)c2c(Cl)cccc2Cl)CC1)NCc1ccco1	none (no result: Coupling enz)
CC(Nc1cc(N2CCN(S(C)(=O)=O)CC2)ccc1[N+](=O)[O-])c1ccccc1 (stereo not given)	none
O=C(Nc1cccc(S(=O)(=O)N2CCCC2)c1)C1CCCN1C(=O)c1cccs1 (stereo not given)	none
Cc1[nH]c(=O)nc(NN=Cc2ccc(Cl)cc2)c1C(=O)Nc1ccc(Cl)cc1	EPAC2 agonist 32µM (no result: Coupling enz)
CCCC(=O)NC(=S)N1CCN(c2ccc([N+](=O)[O-])cc2)CC1	Coupling enz -32
CCc1noc(C)c1C(=O)N1CCCSC1=Nc1ccccc1Cl	EPAC2 antag 50µM (no result: Coupling enz)
Cc1cc(SCC(=O)N/N=C/c2ccc(O)c(O)c2O)c(C)cc1Br	Coupling enz -31.8, EPAC1 antag inconclusive
O=C(O)CN1C(=O)/C(=C\c2cc(Br)ccc2OCc2ccccc2Cl)SC1=S	USP1-UAF1 inh inconclusive, EPAC1 antag 40µM
CN(C)c1ccc2c3c(cccc13)C(=O)N(c1ccccc1)C2=O	none (no result: EPAC1 agonist, EPAC2 antag, USP1-UAF1 inh, EPAC1 antag, EPAC2 agonist)
Clc1ccc(N2CCCCCC2)nn1	none
Cc1[nH]c2ccc(C(=O)OC(C)C(=O)NCc3ccccc3)cc2c1C (stereo not given)	none (no result: Coupling enz)
COC(=O)CCCC1=CC2=CC(=O)C(C)(OC(=O)c3cccs3)C(=O)C2=CN1CCc1ccccn1 (stereo not given)	USP1-UAF1 inh inconclusive, Coupling enz -31!
CS(=O)(=O)c1nc(S(=O)(=O)c2ccc(Cl)cc2)c(N2CCN(CCO)CC2)s1	none (no result: Coupling enz)
CC(=O)CCc1oc2ccccc2c1-c1ccccc1	EPAC2 antag 25µM
O=C(CNC(=O)c1ccccc1)OCC(=O)c1c[nH]c2ccccc12	none (no result: Coupling enz)
CCC(C)n1c(=N)c(C#N)cc2c(=O)n3ccccc3nc21 (stereo not given)	EPAC2 agonist 56µM
COc1cc(S(=O)(=O)NCc2cccnc2)ccc1F	none
CCOc1ccc(NC(=O)/C(C#N)=C\c2ccc(N3CCCC3)c(C)c2)cc1	USP1-UAF1 inh 22µM (no result: Coupling enz)
C/C(=N/Nc1ccc(C(=O)O)cc1)c1ccc(O)c(O)c1O	EPAC2 antag inconclusive, Coupling enz -34
COCCNC(=O)CSc1nc2ccc(N3CCOCC3)cc2c(=O)n1CCc1ccccc1	Coupling enz -43.7, EPAC1 antag inconclusive
O=[N+]([O-])c1ccc(O)c2ncccc12	USP1-UAF1 inh inconclusive, Coupling enz -35.4
COc1cccc(COC(=O)C2CC(=O)N(Cc3ccc(C)cc3)C2)c1OC (stereo not given)	none (no result: Coupling enz)
CC(C)(C)Cc1c(-c2ccc(F)cc2)nc2ccc(Cl)cn12	EPAC2 antag inconclusive (no result: Coupling enz)
Cc1cccc(C)c1-n1cccc1/C=C1\SC(=S)N(c2cccc(C(=O)O)c2)C1=O	EPAC2 antag inconclusive, USP1-UAF1 inh inconclusive, EPAC1 antag 50µM
Cc1ccc2nsnc2c1NC(=S)NC(=O)c1ccco1	Coupling enz -45
O=c1c(/C=C(\O)c2ccc(F)cc2)nc2ccccc2n1-c1ccccc1	EPAC2 agonist 100µM
CCN1CCc2c(sc(NC(=O)Cc3ccccc3)c2C(N)=O)C1	none
Cc1ccc(C(=O)NC(=S)N2CCN(c3ccc([N+](=O)[O-])cc3)CC2)cc1	none
CCCCOc1ccc(N=Nc2ccc(N)nc2N)cn1	none
CCc1ccccc1NC(=O)Cn1c(=O)n(-c2ccc(C)c(C)c2)c(=O)c2oc3ccccc3c21	none (no result: EPAC1 agonist, EPAC2 antag, Coupling enz, EPAC1 antag, EPAC2 agonist)
COc1ccc(CN2CCN(C(=O)c3cccc(OC)c3OC)CC2)cc1OC	none
CC1=C(C(=O)OCc2ccc3c(c2)OCO3)C(c2ccccc2OCc2ccccc2)NC(=O)N1 (stereo not given)	none
c1ccc2[nH]c3cc4ncnc4cc3nc2c1	USP1-UAF1 inh inconclusive, Coupling enz -42.6
O=C1c2cccc3cccc(c23)C(=O)N1/N=C/c1ccc(O)cc1O	none
CCCN(Cc1ccc(N(C)C)cc1)CC1CC1	Coupling enz -50
COc1ccc(C(O)c2nc(-c3cccs3)cs2)cc1 (stereo not given)	none (no result: USP1-UAF1 inh, Coupling enz)
COc1ccc2nc(N3CCCC3)c(C#N)cc2c1	EPAC1 agonist inconclusive, USP1-UAF1 inh 28.2µM, EPAC2 agonist inconclusive
CCOC(=O)C1=C(C)N(C)C(=S)NC1c1cccc(Cl)c1Cl (stereo not given)	none
CCn1cc(/C=C/c2cc[n+](C)cc2)c2ccccc21	USP1-UAF1 inh inconclusive, EPAC2 agonist inconclusive
Nc1ccc2nn(-c3ccccc3)nc2c1	USP1-UAF1 inh inconclusive
Cc1ccc(S(=O)(=O)/N=C2/C=C(C3C(=O)CC(C)(C)CC3=O)C(=O)c3ccccc32)cc1	USP1-UAF1 inh inconclusive, Coupling enz -48
CC1(C)N([O-])c2cc([N+](=O)[O-])ccc2[N+]1=O	EPAC2 antag inconclusive, USP1-UAF1 inh 25.1µM, Coupling enz -63.1, EPAC1 antag 70.8µM
CCOC(=O)c1nn(-c2ccc(OC)cc2)c(=O)c2c(N)scc12	USP1-UAF1 inh inconclusive, Coupling enz -53
Cc1ccccc1S(=O)(=O)NC(=O)C1(C)CCN1C(=O)C(C)(C)c1ccccc1 (stereo not given)	none (no result: USP1-UAF1 inh, Coupling enz)
N=c1c(S(=O)(=O)c2ccccc2)cc2c(=O)n3ccccc3nc2n1C1CCCC1	none
Cc1cccc(CNc2cc(-c3ccc(C(=O)N(C)C)cc3)ncn2)c1	none (no result: EPAC1 agonist, EPAC2 antag, USP1-UAF1 inh, EPAC1 antag, EPAC2 agonist)
COc1ccc(/C=N/NC(=O)c2nn(-c3ccccc3)c(=O)c3c(N)scc23)cc1	USP1-UAF1 inh inconclusive, Coupling enz -59, EPAC1 antag inconclusive
CC1(C)Cc2c(sc(NC(=O)COc3cccc4ccccc34)c2C#N)C(C)(C)N1	USP1-UAF1 inh 17.8µM
COC(CNC(=O)c1ccc2c3c(onc13)-c1ccccc1C2=O)OC	EPAC1 agonist 56.2µM, EPAC2 antag inconclusive, USP1-UAF1 inh 17.8µM, EPAC1 antag inconclusive, EPAC2 agonist 50.1µM
Cc1ccc(NC(=O)NCCCN2CCCC2=O)cc1	none
CCc1ccc2c(c1)NC(=O)C2(C)Cc1ccc(F)cc1 (stereo not given)	EPAC2 antag 45µM (no result: USP1-UAF1 inh, Coupling enz)
NCCNCCN	Coupling enz -44 (no result: EPAC1 agonist, EPAC2 antag, USP1-UAF1 inh, EPAC1 antag, EPAC2 agonist)
O=C(O)c1ccc2c3c(cccc13)C(=O)N(c1ccccc1)C2=O	none
Nc1cccc(N2C(=O)c3cccc4c(N)ccc(c34)C2=O)c1	EPAC1 agonist 100µM, USP1-UAF1 inh 28µM, EPAC2 agonist 89µM
O=C(Nc1ccc(S(=O)(=O)Nc2nccs2)cc1)c1cc(-c2ccccn2)nc2ccccc12	EPAC1 antag 71µM
COc1cccc(CNC(=O)c2cc3cc(C)ccc3n2C)c1	none (no result: EPAC1 agonist, EPAC2 antag, Coupling enz, EPAC1 antag, EPAC2 agonist)
CC1=CC(=Nc2c(C)n(C)n(-c3ccccc3)c2=O)C=CC1=O	Coupling enz -46 (no result: EPAC1 agonist, EPAC2 antag, USP1-UAF1 inh, EPAC1 antag, EPAC2 agonist)
Cc1cc(-c2ccc(NS(=O)(=O)c3ccccc3)c(C)c2)ccc1NS(=O)(=O)c1ccccc1	none (no result: Coupling enz)
CCOC(=O)[C@H]1[C@H]2COc3cc(OC)ccc3[C@@H]2N2C(=O)c3cc(OC)ccc3NC(=O)[C@@]12C	EPAC2 agonist inconclusive (no result: Coupling enz)
COc1ccc(CNC(=O)/C=C/c2cc([N+](=O)[O-])ccc2OC(F)F)cc1OC	none
COc1cccc(NC(=O)c2csc3c2CCCC3)c1	EPAC1 agonist 100µM
